Assay [1] can be described thus: E. coli DRC41 culture turbidity changes, primary screen, E. coli filamentation inducer project, strain DRC41, OD650, 48 h (AID 1152).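 Also: E. coli MC1000 strain DRC41 lacking acrAB efflux pump and sulA.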 As to conditions: E. coli DRC41 (acrAB sulA), higher = more signal, called active from +8 up or from −8 down.
Assay [2] is described as follows: small-molecule binders of probe aLefty1, primary screen, biochemical, small-molecule microarray, 635/667 nm fluorescence (AID 1153).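 Also: score merges spot fluorescence with signal-to-noise ratio from the scanned slide images.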 The settings on record: higher = more signal.
Assay [3] is described as follows: PSAC antagonists in infected red cells, primary screen, cell-based, P. falciparum Indochina, OD700, 1 h (AID 1154). The settings on record: P. falciparum Indochina infected RBC osmotic lysis, higher = more signal, called active from +8 up or from −8 down.
A short description of assay [4]: PSAC antagonists in infected red cells, primary screen, cell-based, P. falciparum Indochina, OD700, 2 h (AID 1155).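 Also: lysis reports solute entry through the parasite surface anion channel PSAC; channel blockers reduce lysis of infected cells.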 The settings on record: P. falciparum Indochina infected erythrocytes, osmotic lysis OD700; higher = more signal, called active from +8 up or from −8 down.
The nature of assay [5]: osmotic lysis modulators in infected erythrocytes, primary screen, PSAC antagonist project, cell-based, P. falciparum Indochina, OD700, 3 h (AID 1156). As to conditions: higher = more signal, called active from +8 up or from −8 down.
A short description of assay [6]: PSAC antagonists in infected red cells, primary screen, cell-based, P. falciparum Indochina, OD700, 18 h (AID 1157). As to conditions: P. falciparum Indochina infected erythrocytes, osmotic lysis OD700, 18 h; higher = more signal, called active from +8 up or from −8 down.
Assay [7] is described as follows: modulators of S6 phosphorylation in cells, primary screen, cell-based, A549, cytoblot, luminescence, serum-stimulated (AID 1158).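 Also: serum-stimulated A549 lung adenocarcinoma cells; signal is phosphorylated S6 detected by cytoblot immunostaining with HRP secondary.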 As to conditions: A549 phospho-S6 cytoblot, 5 h, higher = more signal.
Assay [8] deals with NADPH oxidase 2 (Homo sapiens) (UniProt P04839). Kind of assay: NOX2-dependent H2O2 signal modulators, primary screen, NOX inhibitor project, cell-based, HEK293-NOX2, PMA-stimulated, Amplex Red fluorescence (AID 1159). Also: test concentration not given here. The settings on record: 45 min, higher = more signal, called active from +8 up or from −8 down.
NADPH oxidase 2 (Homo sapiens), sequence (P04839 whole entry, looked up): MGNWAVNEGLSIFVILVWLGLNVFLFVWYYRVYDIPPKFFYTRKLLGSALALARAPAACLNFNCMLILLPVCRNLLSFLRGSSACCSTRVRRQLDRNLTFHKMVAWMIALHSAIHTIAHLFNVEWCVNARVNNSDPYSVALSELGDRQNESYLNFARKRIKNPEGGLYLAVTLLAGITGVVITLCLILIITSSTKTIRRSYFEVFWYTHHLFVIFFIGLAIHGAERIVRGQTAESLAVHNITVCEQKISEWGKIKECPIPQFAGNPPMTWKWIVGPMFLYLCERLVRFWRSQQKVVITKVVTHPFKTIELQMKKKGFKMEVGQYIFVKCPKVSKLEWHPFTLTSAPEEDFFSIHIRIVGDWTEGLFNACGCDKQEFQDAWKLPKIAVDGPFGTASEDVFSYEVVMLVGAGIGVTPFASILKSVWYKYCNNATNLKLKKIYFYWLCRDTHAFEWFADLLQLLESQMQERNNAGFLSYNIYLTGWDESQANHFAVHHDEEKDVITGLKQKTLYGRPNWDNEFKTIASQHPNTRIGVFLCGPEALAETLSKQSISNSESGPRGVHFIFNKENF
Assay [9] deals with NADPH oxidase 4 (Homo sapiens) (UniProt Q9NPH5). In words: NOX4-dependent H2O2 signal modulators, primary screen, NOX inhibitor project, cell-based, HEK293-NOX4, tetracycline-induced, Amplex Red fluorescence (AID 1160). As to conditions: 45 min, higher = more signal, called active from +8 up or from −8 down.
NADPH oxidase 4 (Homo sapiens), sequence (Q9NPH5 whole entry, looked up): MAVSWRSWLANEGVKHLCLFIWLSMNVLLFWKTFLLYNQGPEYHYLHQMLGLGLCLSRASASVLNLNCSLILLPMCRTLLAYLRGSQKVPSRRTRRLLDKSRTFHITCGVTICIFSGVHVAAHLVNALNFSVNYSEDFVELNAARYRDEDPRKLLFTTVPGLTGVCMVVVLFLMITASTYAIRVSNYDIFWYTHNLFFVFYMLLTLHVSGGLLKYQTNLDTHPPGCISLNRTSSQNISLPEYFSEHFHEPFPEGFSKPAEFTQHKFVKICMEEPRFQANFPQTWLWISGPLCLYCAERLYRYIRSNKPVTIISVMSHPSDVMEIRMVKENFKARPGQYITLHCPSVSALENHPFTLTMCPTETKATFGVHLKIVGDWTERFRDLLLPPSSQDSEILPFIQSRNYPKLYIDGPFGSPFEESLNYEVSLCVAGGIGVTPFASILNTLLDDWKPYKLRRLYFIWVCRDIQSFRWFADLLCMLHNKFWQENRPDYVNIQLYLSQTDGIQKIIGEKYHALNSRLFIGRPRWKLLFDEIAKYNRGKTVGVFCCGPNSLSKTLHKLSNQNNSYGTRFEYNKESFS
The target in assay [10] is NADPH oxidase 5 (Homo sapiens) (UniProt Q96PH1). Kind of assay: NOX5-dependent H2O2 signal modulators, primary screen, NOX inhibitor project, cell-based, HEK293-NOX5, Amplex Red fluorescence (AID 1161). As to conditions: HEK293-NOX5, ionomycin, 45 min, higher = more signal.
NADPH oxidase 5 (Homo sapiens), sequence (Q96PH1 whole entry, looked up): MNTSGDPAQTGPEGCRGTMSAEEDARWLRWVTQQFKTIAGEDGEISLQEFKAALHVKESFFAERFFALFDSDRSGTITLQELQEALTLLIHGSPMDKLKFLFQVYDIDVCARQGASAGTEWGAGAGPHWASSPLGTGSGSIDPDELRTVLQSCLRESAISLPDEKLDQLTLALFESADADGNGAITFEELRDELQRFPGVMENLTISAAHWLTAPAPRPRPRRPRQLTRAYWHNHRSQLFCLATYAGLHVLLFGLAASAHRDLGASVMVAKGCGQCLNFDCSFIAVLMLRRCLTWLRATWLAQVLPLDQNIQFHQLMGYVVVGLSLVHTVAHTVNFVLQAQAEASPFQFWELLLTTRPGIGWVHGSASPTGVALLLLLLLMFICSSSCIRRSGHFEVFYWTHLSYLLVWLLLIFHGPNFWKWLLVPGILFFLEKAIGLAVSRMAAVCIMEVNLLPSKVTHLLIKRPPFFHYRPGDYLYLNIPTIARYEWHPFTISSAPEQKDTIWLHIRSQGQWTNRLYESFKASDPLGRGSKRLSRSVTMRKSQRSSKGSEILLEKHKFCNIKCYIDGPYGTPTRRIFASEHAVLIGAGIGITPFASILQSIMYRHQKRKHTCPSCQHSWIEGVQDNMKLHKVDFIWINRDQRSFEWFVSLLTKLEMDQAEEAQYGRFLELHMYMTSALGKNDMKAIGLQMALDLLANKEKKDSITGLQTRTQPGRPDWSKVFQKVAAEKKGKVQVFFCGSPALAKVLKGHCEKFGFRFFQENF
Assay [11] can be described thus: A549 cell viability effects, profiling panel, calcein-AM fluorescence, 48 h, basal (AID 1162). Also: test concentration not given here. The settings on record: higher = more signal.
Assay [12] can be described thus: adipocyte viability effects, profiling panel, cell-based, 3T3-L1 adipocytes, calcein-AM fluorescence, 48 h, basal (AID 1163). Also: test concentration not given here. As to conditions: 3T3-L1 adipocytes viability, higher = more signal.
The nature of assay [13]: HepG2 cell viability effects, profiling panel, calcein-AM fluorescence, 48 h, basal (AID 1164). Also: test concentration not given here. As to conditions: higher = more signal.
Assay [14] is described as follows: MM1S cell viability effects, profiling panel, calcein-AM fluorescence, 48 h, basal (AID 1165).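 Also: viability of MM1S multiple myeloma cells under basal unstimulated conditions; test concentration not given here.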 The settings on record: higher = more signal.
Assay [15] is described as follows: basal RPMI8226 viability, no added stimulus, profiling panel, cell-based, calcein-AM fluorescence, 48 h, PK04 Diversity Set (AID 1166).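 Also: cells grown under basal conditions without added stimulus; test concentration not given here.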 The settings on record: RPMI8226 myeloma viability, higher = more signal.
Assay [16] is described as follows: basal HepG2 mitochondrial membrane potential changes, profiling panel, cell-based, JC-1 fluorescence, 24 h, 100 nL compound (AID 1167). Also: test concentration not given here. The settings on record: higher = more signal.
The nature of assay [17]: basal 3T3-L1 adipocyte mitochondrial potential changes, profiling panel, cell-based, JC-1 fluorescence, 3T3-L1 adipocytes, 24 h, 100 nL compound (AID 1168). Also: test concentration not given here. The settings on record: JC-1 mitochondrial fluorescence, higher = more signal, called active from +8 up or from −8 down.
A short description of assay [18]: basal RPMI8226 mitochondrial membrane potential changes, profiling panel, cell-based, JC-1 fluorescence, 24 h, 100 nL compound (AID 1169). Also: test concentration not given here. The settings on record: RPMI8226 myeloma, JC-1 mitochondrial potential fluorescence, higher = more signal.
Assay [19] is described as follows: basal MM1S mitochondrial membrane potential changes, profiling panel, cell-based, JC-1 fluorescence, 24 h, 100 nL compound (AID 1170). Also: test concentration not given here. As to conditions: higher = more signal.
The nature of assay [20]: A549 lung cancer cell viability effects, profiling panel, resazurin fluorescence, 24 h, PK04 Diversity Set (AID 1171). Also: test concentration not given here. As to conditions: higher = more signal, called active from +8 up or from −8 down. Background: The colour change of resazurin is a common sign of viable cells or microbes.

The source made the active and inactive calls.

For the molecule `O=C1O[C@H](c2ccccc2)[C@H](c2ccccc2)N2[C@H]1[C@@H](C(=O)N1CCN(c3ncccn3)CC1)[C@]1(C(=O)Nc3ccc(C#CCCO)cc31)[C@H]2c1ccc(O)cc1`, the z-score is -0.951 (inactive) in assay [1]; 1.28 (inactive) in assay [3]; 0.436 (inactive) in [4]; 1.2 (inactive) in assay [5]; 0.0991 (inactive) in assay [6]; 0.201 in assay [7]. Further, the z-score in assay [8] is 0.84 (inactive); in assay [9] it was 0.722 (inactive); in [10], 1.41; in [11], 0.356; in assay [12], 0.255; in [13] it was 0.775. Further, the z-score was -0.0982 in [14]; -0.26 in assay [15]; -0.19 in [16]; -0.501 (inactive) in assay [17]; -0.443 in assay [18]; -0.0233 in assay [19]. In addition, in [20], the z-score was 1.59 (inactive). This molecule came in with a composite z-score in assay [2] of 0.208.
For the molecule `O=C1OCCC=C[C@H]2OC34C=CCN(c5ccc6ccccc6c5)C(=O)[C@H]3N(CCO)C(=O)[C@@H]4C12` (stereo not given in full), the z-score is -0.701 (inactive) in [1]; 0.809 (inactive) in assay [3]; 0.791 (inactive) in [4]; 1.11 (inactive) in assay [5]; 0.332 (inactive) in [6]; -0.366 in [7]. Besides, the z-score in assay [8] was 1.47 (inactive); in assay [9] it was -0.0539 (inactive); in assay [10], 2.41; in [11] it was 0.327; in [12] it was -0.423; in assay [13] it was 0.0955. For the same molecule, the z-score in [14] is 0.508; in assay [15], 0.037; in assay [16] it was -0.409; in assay [17], -0.502 (inactive); in [18], 0.122; in [19], 0.611. Also, the z-score in assay [20] is -0.751 (inactive). The molecule also had a composite z-score in [2] of -0.815.
`O=C1C[C@@](C(=O)NC2CC2)(c2ccc([N+](=O)[O-])cc2)[C@@H](c2ccc(CO)cc2)N1C1CCCCC1`: the z-score in assay [1] was 1.25 (inactive); in assay [3], 1.97 (inactive); in assay [4], -0.0047 (inactive); in assay [5], 0.736 (inactive); in assay [6], -0.115 (inactive); in assay [7], 3.97. The z-score in [8] was -1.06 (inactive); in assay [9] it was -3.7 (inactive); in assay [10], -5.08; in assay [11], 1.91; in assay [12] it was 1.24; in assay [13], -0.0212. In addition, the z-score in assay [14] was -0.177; in [15], -1.3; in assay [16] it was 1.28; in assay [17], 0.0821 (inactive); in assay [18], -0.00601; in assay [19], -1.18. The z-score in assay [20] was 1.04 (inactive). The molecule further gave a composite z-score in assay [2] of 0.345.
Turning to `COc1cc(CO)cc(I)c1O[C@H]1C=C(C(=O)NCCO)C[C@@H](NC2CCCCCC2)[C@@H]1O`, the z-score was 0.818 (inactive) in [1]; 10.1 (active) in assay [3]; 1.55 (inactive) in assay [4]; 3.68 (inactive) in assay [5]; 1.09 (inactive) in assay [6]; 0.565 in assay [7]. For the same molecule, the z-score in assay [8] was 0.287 (inactive); in [9], -0.789 (inactive); in assay [10], -0.579; in assay [11] it was -0.226; in [12], -0.174; in [13], 0.806. The z-score in assay [14] was -3.23; in assay [15] it was -0.334; in assay [16], 1.09; in assay [17], 0.426 (inactive); in assay [18] it was -0.441; in assay [19], -3.21. Also, in [20], the z-score is 0.406 (inactive). Further, the composite z-score in assay [2] was determined as 0.0313.
For the molecule `COC(=O)C(CC#Cc1ccc2c(c1)[C@]1(C(=O)N2)[C@H](c2ccc(OCCO)cc2)N2[C@H](c3ccccc3)[C@H](c3ccccc3)OC(=O)[C@H]2[C@@H]1C(=O)N1CCCCCCC1)C(=O)OC`, the z-score was -0.598 (inactive) in [1]; 7.3 (inactive) in assay [3]; 1.59 (inactive) in [4]; 0.309 (inactive) in [5]; 0.712 (inactive) in assay [6]; -0.173 in [7]. The z-score in assay [8] was 0.783 (inactive); in [9], 0.196 (inactive); in [10] it was 1.44; in assay [11], 0.996; in assay [12], 0.915; in assay [13] it was 0.846. Besides, the z-score was 0.491 in [14]; -1.88 in assay [15]; -0.386 in [16]; -1.82 (inactive) in assay [17]; -1.08 in assay [18]; -1.36 in assay [19]. Also, the z-score in assay [20] is -0.387 (inactive). The composite z-score in [2] was 2.67.
For the molecule `CC1CC/C=C\[C@H]2OC34C=CCN(Cn5nnc6ccccc65)C(=O)[C@H]3N(CCCCCCO)C(=O)[C@@H]4C2C(=O)O1` (stereo not given in full), the z-score is 0.699 (inactive) in [1]; 0.59 (inactive) in assay [3]; -0.139 (inactive) in [4]; -0.248 (inactive) in assay [5]; 0.527 (inactive) in assay [6]; 1.2 in assay [7]. Besides, the z-score in assay [8] was 1.02 (inactive); in assay [9] it was 0.515 (inactive); in [10], 2.37; in assay [11], 0.264; in assay [12] it was -0.0662; in assay [13] it was 0.91. The z-score is 1.95 in [14]; 0.456 in [15]; 1.63 in assay [16]; 0.53 (inactive) in [17]; 0.8 in assay [18]; -0.657 in [19]. In [20], the z-score is 0.0188 (inactive). The molecule further registered a composite z-score in assay [2] of 0.0999.
In the case of `CN(C)c1ccc(C(O)C2C=CC3C(=O)N(Cc4ccccc4)C(=O)C3N2n2cnnc2)cc1` (stereo not given), the z-score in assay [1] was 1.3 (inactive); in assay [3], 0.0651 (inactive); in assay [4], -0.318 (inactive); in assay [5], 0.747 (inactive); in [6] it was -0.553 (inactive); in assay [7] it was 1.02. Further, the z-score was 0.683 (inactive) in assay [8]; -0.524 (inactive) in [9]; 0.36 in assay [10]; 0.566 in assay [11]; -0.179 in assay [12]; 2.13 in [13]. Besides, the z-score was 0.0017 in assay [14]; 1.4 in assay [15]; 0.0219 in assay [16]; 0.522 (inactive) in assay [17]; -0.203 in assay [18]; 1.23 in assay [19]. For the same molecule, the z-score in assay [20] was -1.04 (inactive). The molecule further came in with a composite z-score in assay [2] of -0.115.
For `O=C1C2C=CC(C(O)C3CCCCC3)N(n3cnnc3)C2C(=O)N1Cc1ccccc1` (stereo not given), the z-score was 0.253 (inactive) in assay [1]; 2.45 (inactive) in assay [3]; -0.471 (inactive) in assay [4]; 0.312 (inactive) in assay [5]; -1.6 (inactive) in assay [6]; 1.75 in assay [7]. The z-score in assay [8] is -4 (inactive); in assay [9] it was -0.921 (inactive); in [10] it was -5.07; in assay [11], -0.916; in assay [12], 0.379; in assay [13] it was -0.611. Besides, the z-score is -0.453 in [14]; -0.441 in [15]; -0.37 in [16]; -2.27 (inactive) in assay [17]; -0.0098 in assay [18]; -1.04 in assay [19]. For the same molecule, in assay [20], the z-score was 0.714 (inactive). The molecule also returned a composite z-score in [2] of 0.375.
As for `COC(=O)[C@@]1(Cc2ccc(OC)cc2)[C@H]2c3cc(C(=O)N4CCCC4)n(Cc4ccc(C(F)(F)F)nc4)c3C[C@H]2CN1C(=O)c1ccccc1`, the z-score is -2.07 (inactive) in assay [1]; 6.38 (inactive) in assay [3]; 4.52 (inactive) in assay [4]; 0.746 (inactive) in assay [5]; 3.37 (inactive) in [6]; -0.249 in [7]. In addition, the z-score is 0.101 (inactive) in [8]; 0.564 (inactive) in assay [9]; 0.63 in [10]; -1.3 in assay [11]; 0.202 in [12]; 0.0749 in [13]. Besides, the z-score is -1.03 in [14]; -1.33 in [15]; 0.952 in assay [16]; -1.59 (inactive) in [17]; -0.779 in [18]; -1.69 in assay [19]. The z-score in assay [20] is -0.266 (inactive). In assay [2], this molecule came in with a composite z-score of -0.0647.
